IL2 activator: qHTS of IL-2 Activators; IL-2 activation reporter assay, cell-based qHTS; stimulated with anti-CD3/CD4/CD28 beads; in transgenic mouse T cells; activation, % (series mostly up to about 46 µM); 0.065% of 360,000 active; AID 652025, 2013; in the data active = activation above about 50%; inconclusive = mostly about 30% to 49%
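Readout: EGFP and DsRed signals by fluorescent plate cytometry. Unstimulated transgenic mouse T cells received compound 60 min before antibody-bead stimulation, then incubated 18 h at 37 degrees C.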
PKM2 act: qHTS Assay for Activators of Human Muscle isoform 2 Pyruvate Kinase; Pyruvate kinase PKM (Homo sapiens), P14618; 0.34% of 260,000 active; Potency, µM (highest dose often 57.5 µM), hits mostly activators; AID 1631, 2009; purified PKM2, Kinase-Glo ATP luminescence, activation; response scale: 0% is enzyme alone, no compound; note: nearly all actives have a fitted effect of over 55% in size
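Kinase-Glo luminescence reports ATP generated from ADP (0.1 mM) and PEP (0.5 mM) by purified hPK-M2 after 1 h at room temperature, pH 7.2 imidazole buffer; intermediate enzyme activity allows detecting inhibitors and activators.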
Epigenetic derep: Quantitative High-Throughput Screen for Regulators of Epigenetic Control; Potency, µM (highest dose often 53.9 µM), most hits filed as activators; murine LDR cells, GFP reporter derepression, 30 h; 0.2% of 280,000 active; note: nearly all actives have a fitted effect of over 60% in size
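Readout is the number of GFP-expressing murine LDR cells, counted by cytometry following washing. Cells were treated with compound for 30 h at 37 C; the stably integrated CMV-GFP locus is normally silent.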
B2AR arrestin: qHTS assay of beta-arrestin-biased ligands of beta2-adrenergic receptor; AID 492947, 2010; Potency, µM (titrated, usually from 46.1 µM), hits mostly activators; beta-arrestin recruitment to beta2AR, cell-based reporter; 0.02% of 330,000 active; note: nearly all actives have a fitted effect of over 65% in size
Target sequence (P07550 whole entry, looked up): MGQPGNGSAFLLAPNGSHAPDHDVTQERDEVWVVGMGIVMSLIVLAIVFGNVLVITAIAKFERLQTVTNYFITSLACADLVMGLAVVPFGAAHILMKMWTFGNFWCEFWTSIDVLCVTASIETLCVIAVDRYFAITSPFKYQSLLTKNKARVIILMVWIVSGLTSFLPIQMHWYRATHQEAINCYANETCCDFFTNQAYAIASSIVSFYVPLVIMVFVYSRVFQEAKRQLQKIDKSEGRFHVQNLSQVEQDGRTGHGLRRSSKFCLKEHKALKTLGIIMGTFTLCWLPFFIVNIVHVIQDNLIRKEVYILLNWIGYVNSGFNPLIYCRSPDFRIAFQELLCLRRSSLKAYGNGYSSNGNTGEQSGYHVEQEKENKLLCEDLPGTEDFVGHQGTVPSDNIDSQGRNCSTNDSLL
PINK1 modulator: A Quantitative High throughput Screen to Identify Chemical Modulators of PINK1 Expression; PINK1 immunofluorescence, high-content cytometry, 24 h; Potency, µM (highest dose often 76.6 µM), hits mostly activators; 0.2% of 410,000 active; active = well fitted activation curve with a large enough effect; inconclusive = small, poorly fitted or top-dose-only effect; cell line not stated here; note: nearly all actives have a fitted effect of over 65% in size
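PINK1 protein, normally rapidly degraded, was detected by immunofluorescence after 24 hour compound treatment of a stable cell line. Titration data (5 concentrations) came from laser-scanning cytometry, with CCCP-treated wells as controls.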
Hits are given with their value; - = inactive; ? = inconclusive; . = not tested or not shown. Only some compounds are listed: those with a hit (about 0.58% of all), similar ones and a draw of the others. Unless noted, calls come from the whole dose curve; as a rule, active = well fitted curve in the direction sought with a large enough effect; inconclusive = small, poorly fitted or top-dose-only effect, or another doubt; inactive = no such curve, though single readings can be large; an effect the other way counts as inactive or inconclusive.

SMILES | IL2 activator | PKM2 act | Epigenetic derep | B2AR arrestin | PINK1 modulator
Cc1ccc(NC2=C(Cl)C(=O)OC2OC(=O)c2ccccc2)c(C)c1 (centres undefined) | - | - | 15.8µM | - | -
Cc1ccc(-c2ccnc(-n3ncc(C(=O)N(C)CC4CCCN(C)C4)c3C)n2)o1 (centres undefined) | . | . | . | . | -
C=CCn1c(SCC(=O)N2CCN(c3ccccc3)CC2)nnc1-c1ccco1 | - | - | - | - | -
CN1C(=O)Cc2cc(S(=O)(=O)NCc3c(F)cccc3Cl)ccc21 | - | 14.1µM | . | - | -
Cn1c2cc(Br)sc2c2cnn(Cc3c(F)cccc3Cl)c(=O)c21 | - | . | . | - | -
O=C(COC(=O)c1ccc(NS(=O)(=O)c2cccs2)cc1O)NCc1ccccc1 | - | 22µM | - | - | -
O=C(Nc1ccc(Cl)cc1)Nc1nnc(CSCc2ccc(Cl)cc2)s1 | - | - | - | - | 11.2µM
O=S(=O)(NCc1nnc2n1CCN(Cc1ccccc1Cl)CC2)c1ccccc1 | . | . | . | . | -
N=c1c(C(=O)NCc2ccc(F)cc2)cc2c(=O)n3ccccc3nc2n1Cc1cccnc1 | 178 | - | - | - | ?
Cc1cccc(NC(=O)CSc2nc(-c3cccs3)cc(C(F)(F)F)c2C#N)c1 | . | . | 14µM | . | -
COC(=O)[C@@]1(Cc2ccc(OC)cc2)[C@H]2c3cc(C(=O)N(C)C)n(CCO)c3C[C@H]2CN1C(=O)c1ccccc1 | . | - | - | . | .
CC(=O)/C=C/c1ccc2ccccc2n1 | - | - | - | - | -
CCc1nnc(NS(=O)(=O)c2ccc(NC(=O)OC)cc2)s1 | - | 28µM | - | - | ?
COc1cccc(CNC(=O)C2CCN(S(=O)(=O)c3ccc4c(c3)OCCO4)CC2)c1 | - | 11µM | . | - | -
O=c1oc2ccc(NS(=O)(=O)c3cccc4cccnc34)cc2s1 | - | 14.1µM | . | - | -
CSc1nsc(/C=C/Nc2ccc(C(=O)O)cc2)c1C#N | - | - | - | - | -
CC(=O)Nc1sc(NC(=O)c2ccccc2)nc1-c1cccs1 | - | - | - | - | -
Cc1ccc(S(=O)(=O)Nc2ccccc2CNc2ccc(Br)cn2)cc1 | - | - | - | - | 15.8µM
CC(C)(C)S(=O)(=O)/C(C#N)=N/Nc1ccc(Cl)cc1 | - | - | - | - | 28.2µM
Nc1nc(SCC(=O)Nc2ccc(Br)cc2F)n[nH]1 | - | 22.4µM | - | - | -
COc1ccc(OC)c(/C=N/NC(=O)c2cc(-c3ccc(C)o3)nc3ccccc23)c1 | - | 7.9µM | - | - | -
CCOC(=O)C1=C(C)N=c2s/c(=C\c3ccc(OCC(=O)O)cc3)c(=O)n2C1c1ccccc1 (centres undefined) | - | - | . | - | -
CCOc1ccc(NC(=O)c2cc(=O)c3ccc(C)c(C)c3o2)cc1 | . | . | 20µM | . | -
O=c1cc(CSc2nnc(COc3ccccc3Cl)o2)nc2sccn12 | - | 25.1µM | - | - | .
C=C(C)C(=O)Nc1cccc(C2=NOC3(C2)C[C@@H](C(N)=O)N(C(=O)/C(C)=C/C)C3)c1 (some centres undefined) | - | - | - | - | -
SMILES | IL2 activator | PKM2 act | Epigenetic derep | B2AR arrestin | PINK1 modulator
Cc1ccc(N=Nc2c(O)[nH]c3ccc(F)cc23)cc1 | 269 | - | ? | - | -
COc1ccc(S(=O)(=O)c2c(N)n(Cc3ccco3)c3nc4ccccc4nc23)cc1 | - | 28µM | - | - | -
Cc1cc(-c2ccnc(-n3ncc(C(=O)NCC4COCCO4)c3C)n2)c(C)s1 (centres undefined) | . | . | . | . | -
COc1cccc(C(=O)N2CCc3c(C(=O)NC(C)c4ccco4)c(OC)cc(=O)n3CC2)c1OC (centres undefined) | . | . | . | . | -
COc1cccc(CNC(=O)C2CCN(S(=O)(=O)c3ccccc3)CC2)c1 | - | 25µM | - | - | -
CC(=O)O[C@]1(C(C)=O)CC[C@H]2[C@@H]3C[C@H](C)C4=CC(=O)CC[C@]4(C)[C@H]3CC[C@@]21C | - | - | - | - | 32µM
CCC(CO)[n+]1c(C)cc(/C=C2\Sc3ccccc3N2Cc2ccccc2)cc1C (centres undefined) | - | - | ? | - | 11µM
CN(C)S(=O)(=O)c1ccc2[nH]cc(/C=C/c3nc4ccccc4c(=O)n3-c3ccccc3)c2c1 | - | - | - | - | 11µM
Cc1ccc[n+](CC2OCc3ccccc3CO2)c1 | - | - | - | - | -
Cc1ccccc1C(=O)NC(C)c1nnc2n1CCN(Cc1ccc(F)cc1)CC2 (centres undefined) | . | . | . | . | -
N=c1oc2c3c4c(cc2cc1C(=O)Nc1ccccc1)CCCN4CCC3 | - | - | 0.28µM | - | 11µM
CC(=O)c1sc2nc(-c3cccs3)cc(C(F)(F)F)c2c1N | - | - | 16µM | - | ?
COC(=O)[C@@]1(Cc2ccc(F)cc2)[C@H]2c3cc(C(=O)N4CCCC4)n(Cc4ccc(C)c(F)c4F)c3C[C@H]2CN1C(=O)c1ccccc1 | - | - | - | . | -
COc1ccc(CN2CCCC(n3cc(C(=O)N4CCCCC4)nn3)C2)c(OC)c1 (centres undefined) | . | . | . | . | -
CC(=O)Nc1ccc(C2=NNC(=Nc3cccc(S(=O)(=O)N(C)C)c3)SC2)cc1 | - | - | - | - | ?
Cc1cc(C)nc(S[C@H]2C[C@@H](C(=O)N3CCN(c4ccccc4F)CC3)N(Cc3ccccc3C(F)(F)F)C2)n1 | . | . | . | . | -
CCCS(=O)(=O)NCc1c(C)ncc2c1CCN(C(=O)/C=C/c1ccccc1)C2 | . | . | . | . | -
COC(=O)[C@@H]1C[C@@H](NC(=O)c2cccc3c(C)c(C)[nH]c23)CN1Cc1cccc2ccccc12 | . | . | . | . | -
COc1ccc(CN2CCCC(n3cc(C(=O)N4CCCCC4)nn3)C2)c(OC)c1OC (centres undefined) | . | . | . | . | -
O=Cc1cnc(N2CCN(c3ccccc3)CC2)s1 | - | - | - | - | -
C/C=C/C=C/C(=O)N1CC2(CC(c3cccc(NC(=O)/C=C/C)c3)=NO2)C[C@@H]1C(N)=O (some centres undefined) | - | 8.9µM | - | - | -
Cc1cccc(N/N=C(\C#N)S(=O)(=O)C(C)(C)C)c1 | - | - | - | - | -
c1ccc(CCc2nn3c(Cn4cnc5ccccc54)nnc3s2)cc1 | - | ? | - | - | -
COc1ccc2nc(/C(C#N)=C\c3ccc(Oc4ccc([N+](=O)[O-])cn4)cc3)[nH]c2c1 | - | - | - | - | 11.2µM
CC(=O)Nc1ccc(S(=O)(=O)c2ccc(C)cc2)cc1 | - | 14µM | - | - | -
Cc1nn(-c2ccccc2)c(C)c1CC(=O)NCC1Cc2cc(F)cc(-c3cccnc3)c2O1 (centres undefined) | . | . | . | . | -
COc1ccccc1C1CN(Cc2cn(C)nc2C)Cc2ccccc2O1 (centres undefined) | . | . | . | . | -

Bioassay records from PubChem BioAssay.
